Compound activity from PubChem.
FMDV antiviral = foot and mouth disease virus antiviral activity. Potency, µM (doses to about 57.9 µM), for inactives: top-dose activity change, negative = inhibition, actives largely listed as inhibitors. 410,000 compounds, 1.2% hits. AID 1159524. FMDV antiviral cell-based qHTS; calls by dose curve; tested in HEK293T cells; further: read-out not given here; potency means the concentration at half of the fitted maximal effect; on the % scale 0 is the no-effect control and ±100 the full control effect; nearly all actives have a fitted effect of over 45% in size
Marburg entry inh = Marburg virus entry inhibition | AID 540276 | Marburg virus pseudotyped entry inhibition, cell reporter | 300,000 compounds, 1.8% hits | Potency, µM (doses to about 37.8 µM), without a hit: at the top dose activity change, negative = inhibition, usual class: inhibitors; calls by dose curve; tested in HEK293 cells; further: potency means the concentration at half of the fitted maximal effect; on the % scale 0 is the no-effect control and ±100 the full control effect
Shiga toxin inh = inhibitors of Shiga toxin in Vero cells. Vero cells, Shiga toxin protein synthesis inhibition reporter. inhibition, % at 38.7 µM. 290,000 compounds, 9.2% hits; in the data active means inhibition mostly above about 28%, no sharp cut-off; inactive means mostly below about 43%; further: 0% is about no effect
LASV entry inh = inhibitors of Lassa virus binding or cell entry; Lassa virus pseudotype entry inhibition, cell reporter; Potency, µM (titrated, usually from 37.9 µM), inactives show at the top dose activity change, negative = inhibition, actives largely listed as inhibitors; 300,000 compounds, 1.2% hits; AID 540256; calls by dose curve; tested in HEK293 cells; further: potency means the concentration at half of the fitted maximal effect; on the % scale 0 is the no-effect control and ±100 the full control effect; nearly all actives have a fitted effect of over 50% in size
HCV inh = inhibitors of hepatitis C virus infection; Huh7.5.1 HCVcc-Cre infection, luciferase reporter, 44 h; Potency, µM (top dose mostly 41.8 µM), for the others: at the top dose activity change, negative = inhibition, usual class: inhibitors; 340,000 compounds, 3.4% hits; AID 651820; active means well fitted inhibition curve with a large enough effect; inconclusive means small, poorly fitted or top-dose-only effect, or another doubt; inactive means no such curve, though single readings can be large or run the other way; further: potency means the concentration at half of the fitted maximal effect; on the % scale 0 is the no-effect control and ±100 the full control effect
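Luciferase read-out (15 sec integration) after a 15 min room-temperature substrate step quantifies HCVcc-Cre infection. Cells, 1,000 per well, had compound added 4 h post-plating, then virus at ~0.5 moi, and were cultured 44 h.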
Cycloheximide cs = counter-screen for Shiga toxin inhibitors: cycloheximide protein synthesis inhibition; cell reporter, cycloheximide protein synthesis inhibition counterscreen; max response, %; 300,000 compounds, 12% hits; AID 2314; in the data active means max response mostly above about 13%, no sharp cut-off; inactive means mostly below about 14%; further: read at 38.3 µM for the half of the compounds with a filed dose; 0% is about no effect
Numbers without * were called inactive; u = inconclusive; x = no result given; [ ] = another dose, or the depositor's remark. Only some compounds are listed: those with a hit (about 13% of all), similar ones and a draw of the others.

SMILES | FMDV antiviral | Marburg entry inh | Shiga toxin inh | LASV entry inh | HCV inh | Cycloheximide cs
CC(C)(C)NC(=O)NCCc1ccccc1 | 7.9% | u | 58.7* | 11.7%[46.1 µM] | -1.3% | 35.9*
CCn1cc(SCC(=O)NCc2ccc3c(c2)OCO3)c2ccccc21 | 5.1% | x | -8.0 | x | 10µM* | -1.1
O=C(Nc1ccc(Cl)cn1)C1COc2ccccc2O1 (stereo unspecified) | 17.4% | 8.6%[46.1 µM] | 51.0* | 15.8% | 6.7% | 28.8*
Cc1ccc(C(C)(C)C)cc1S(=O)(=O)N1CCC(C(=O)N2CCN(c3ccc(O)cc3)CC2)CC1 | u | u | x | 2.82µM* | u | x
COc1ccc(CNCCC(c2ccc(F)cc2)c2ccc(OC)cc2)cc1 (stereo unspecified) | -9.8% | 11.2µM* | -17.2 | 12.6µM* | u | -7.7
CCCCN(C)C(=O)CCCCn1c(=O)[nH]c2cc(OCC)c(OCC)cc2c1=O | -10.5% | -4.3% | -15.2 | -29.7% | -7.9% | -1.8
CNS(=O)(=O)c1cccc(C(=O)OCc2csc(-c3ccccc3)n2)c1 | -11.2% | u | 62.5* | u | u | 32.8*
S=C(NCCc1ccccc1)NCc1cccc(Cl)c1 | 32.2% | u | 23.2* | -4.9%[46.1 µM] | 2.5% | 18.5
COc1ccc(NC(=O)c2cc(-c3cccnc3)nc3ccc(C)cc23)cc1OC | -14.1% | u | -8.0 | -2.6% | u | -4.6
CCOc1ccc(CCNC(=O)c2cc3c(=O)n(C)c4ccccc4c3s2)cc1OCC | -11.1% | 13.5%[46.1 µM] | x | 26.0%[46.1 µM] | x | x
Nc1ccc(-c2nc3ccc(N)cc3s2)cc1 | -76.5% | 11.2µM* | 29.7 | u | u | 13.7*
COc1ccc(NC(=O)c2ccc3c(=O)n(-c4ccc(OC)cc4OC)c(=S)[nH]c3c2)cc1 | u | u | 15.0 | u | u | 5.7
O=[N+]([O-])/C=C/c1cc2ccccc2[nH]1 | u | x | -12.1 | x | -7.0% | -6.4
O=C(N/N=C/c1cc(O)ccc1[N+](=O)[O-])c1ccc2c(c1)OCCO2 | u | u | -15.2 | 5.01µM* | 12.8% | 14.8*
Cc1ccc(NC(=S)c2ccccc2)cc1 | 14.5% | u | 13.8* | 5.8% | 3.5% | 34.9*
CN(C)S(=O)(=O)c1ccc(C(=O)Nc2nc(-c3cccs3)cs2)cc1 | u | x | -21.2 | x | 10µM* | -8.6
Cc1cc(CNC(=O)Nc2ccc3c(c2)OCO3)nn1C | 53.7% | u | 60.7* | 16.9% | 12.2% | 26.9*
Cc1nn2cc(-c3ccc(-c4ccccc4)cc3)nc2s1 | -20.3% | u | 48.9 | 11.2µM* | -13.3% | 25.7*
O=C(Oc1cccc(C(=O)N2CCOCC2)c1)c1ccc(Br)cc1 | 0.5% | u | -8.5 | 2.5% | 12.4% | -3.3
Cc1nc(Cc2nnc(SCC(=O)N(C)c3ccccc3)o2)cs1 | -7.0% | 0.3% | x | -5.8%[46.1 µM] | 5.5% | x
O=C(CCCC1=NS(=O)(=O)c2ccccc2N1)N1CCN(c2ccc([N+](=O)[O-])cc2)CC1 | 0.8% | 0.0%[46.1 µM] | -10.7 | -6.4%[46.1 µM] | -17.2% | 9.7
Cc1cc(C)cc(C(=O)NC(=S)Nc2ccc(Cc3ccncc3)cc2)c1 | u | u | -7.6 | u | u | -1.3
CC(C)Cc1ccc(CN2CCCC(NC(=O)c3ccnn3C)C2)cc1 (stereo unspecified) | u | 10µM* | -34.1 | u | 11.2µM* | 7.9
CCOc1cc(/C=N/NC(=O)c2cc(C)[nH]n2)ccc1OC(=O)c1ccc([N+](=O)[O-])cc1 | x | 1.9% | 15.9 | x | x | 7.0
CC(C)c1ccc(S(=O)(=O)N2CCC(C(=O)NCC3(N(C)C)CCCCC3)CC2)cc1 | -17.4% | u | -34.7 | 2.9% | u | -2.4
CCCCOC(=O)Nc1nnc(Cc2ccc(Cl)cc2)s1 | -20.6% | x | 23.0 | x | 21.1% | -2.2
Cc1ccc(C)c(NC(=S)NC(NC(=O)OCc2ccccc2)C(Cl)(Cl)Cl)c1 (stereo unspecified) | -7.9% | u | -6.2 | -22.0% | u | -1.5
O=S(=O)(c1cc(O)ccc1O)c1cccc2c(S(=O)(=O)c3cc(O)ccc3O)cccc12 | 13.2% | x | x | x | 10µM* | x
